About 410 targets per protein were measured; listed, in parts, are those with the strongest signals and a random draw of the rest.
Columns and labels:
Experiment in all cases: glycan array binding signal (z-score within array); higher = stronger binding
Conditions in all cases: glycan notation: IUPAC condensed, linker removed
[1] = target: Fuc(a1-2)Gal
Summary of the method: (§1)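 Glycan array binding is given as a within-array Z-score, which can be read as non-binding when negative. The arrays, 3228 of them, came from the Consortium for Functional Glycomics database and were retained only where the protein sequence was available. Z-scores were averaged across arrays of the same protein sequence at different concentrations or buffers and across linkers.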

[2] = target: Fuc(a1-2)Gal(b1-4)Glc6S
Summary of the method: as §1

[3] = target: Fuc(a1-2)[Gal(a1-4)]Gal(b1-4)GlcNAc
Summary of the method: as §1

[4] = target: Gal(a1-3)GalNAc
Summary of the method: as §1

[5] = target: Gal(b1-3)GalNAc
Summary of the method: as §1

[6] = target: Gal(b1-4)Glc
Summary of the method: as §1

[7] = target: Gal(b1-4)GlcNAc(a1-6)Gal(b1-4)GlcNAc
Summary of the method: as §1

[8] = target: Gal(b1-4)GlcNAc(b1-3)Gal(b1-4)Glc
Summary of the method: as §1

[9] = target: Gal3S(b1-3)GalNAc
Summary of the method: as §1

[10] = target: Gal3S6S(b1-4)GlcNAc6S
Summary of the method: as §1

[11] = target: GlcNAc(b1-2)Man(a1-3)[GlcNAc(b1-2)Man(a1-6)]Man(b1-4)GlcNAc(b1-4)GlcNAc
Summary of the method: as §1

[12] = target: GlcNAc(b1-3)[GlcNAc(b1-6)]GalNAc
Summary of the method: as §1

[13] = target: GlcNAc(b1-4)GlcNAc(b1-4)GlcNAc(b1-4)GlcNAc(b1-4)GlcNAc(b1-4)GlcNAc
Summary of the method: as §1

[14] = target: Kdn(a2-3)Gal(b1-4)GlcNAc
Summary of the method: as §1

[15] = target: Man(a1-3)[Man(a1-6)]Man(a1-6)[Man(a1-3)]Man(b1-4)GlcNAc(b1-4)GlcNAc
Summary of the method: as §1

[16] = target: Man(a1-3)[Man(a1-6)]Man(b1-4)GlcNAc(b1-4)GlcNAc
Summary of the method: as §1

[17] = target: Neu5Ac(a2-3)Gal(b1-3)GalNAc6S
Summary of the method: as §1

[18] = target: Neu5Ac(a2-3)Gal(b1-3)[Fuc(a1-4)]GlcNAc
Summary of the method: as §1

[19] = target: Neu5Ac(a2-3)Gal(b1-3)[Fuc(a1-4)]GlcNAc(b1-3)Gal(b1-4)[Fuc(a1-3)]GlcNAc
Summary of the method: as §1

[20] = target: Neu5Ac(a2-3)Gal(b1-3)[Neu5Ac(a2-6)]GalNAc
Summary of the method: as §1

[21] = target: Neu5Ac(a2-3)Gal(b1-4)GlcNAc(b1-3)Gal(b1-3)GlcNAc
Summary of the method: as §1

[22] = target: Neu5Ac(a2-3)Gal(b1-4)[Fuc(a1-3)]GlcNAc(b1-6)[Gal(b1-3)]GalNAc
Summary of the method: as §1

[23] = target: Neu5Ac(a2-3)Gal(b1-4)[Fuc(a1-3)]GlcNAc6S
Summary of the method: as §1

[24] = target: Neu5Ac(a2-3)[Neu5Ac(a2-6)]GalNAc
Summary of the method: as §1

[25] = target: Neu5Ac(a2-6)GalNAc(b1-4)GlcNAc
Summary of the method: as §1

[26] = target: Neu5Gc(a2-3)Gal(b1-3)[Fuc(a1-4)]GlcNAc
Summary of the method: as §1

[27] = target: Fuc(a1-2)Gal(b1-3)GlcNAc
Summary of the method: as §1

[28] = target: Fuc(a1-2)Gal(b1-4)[Fuc(a1-3)]GlcNAc
Summary of the method: as §1

[29] = target: Fuc(a1-3)[Gal(b1-4)]GlcNAc
Summary of the method: as §1

[30] = target: Fuc(a1-3)[Gal3S(b1-4)]Glc6S
Summary of the method: as §1

[31] = target: Fuc(a1-3)[Gal3S(b1-4)]GlcNAc6S
Summary of the method: as §1

[32] = target: Fuc(b1-3)GlcNAc
Summary of the method: as §1

[33] = target: Gal(b1-3)Gal
Summary of the method: as §1

[34] = target: Gal(b1-4)GlcNAc(b1-6)GalNAc
Summary of the method: as §1

[35] = target: Gal3S(b1-4)GlcNAc
Summary of the method: as §1

[36] = target: Gal4S(b1-4)GlcNAc
Summary of the method: as §1

[37] = target: Gal6S(b1-4)Glc6S
Summary of the method: as §1

[38] = target: GlcNAc(b1-3)Gal(b1-3)GalNAc
Summary of the method: as §1

[39] = target: Man(a1-3)[Man(a1-6)]Man
Summary of the method: as §1

[40] = target: Neu5Ac9Ac(a2-6)Gal(b1-4)GlcNAc
Summary of the method: as §1

B1: P-Selectin (Homo sapiens), P16109 (protein)
chain: MANCQIAILYQRFQRVVFGISQLLCFSALISELTNQKEVAAWTYHYSTKAYSWNISRKYCQNRYTDLVAIQNKNEIDYLNKVLPYYSSYYWIGIRKNNKTWTWVGTKKALTNEAENWADNEPNNKRNNEDCVEIYIKSPSAPGKWNDEHCLKKKHALCYTASCQDMSCSKQGECLETIGNYTCSCYPGFYGPECEYVRECGELELPQHVLMNCSHPLGNFSFNSQCSFHCTDGYQVNGPSKLECLASGIWTNKPPQCLAAQCPPLKIPERGNMTCLHSAKAFQHQSSCSFSCEEGFALVGPEVVQCTASGVWTAPAPVCKAVQCQHLEAPSEGTMDCVHPLTAFAYGSSCKFECQPGYRVRGLDMLRCIDSGHWSAPLPTCEAISCEPLESPVHGSMDCSPSLRAFQYDTNCSFRCAEGFMLRGADIVRCDNLGQWTAPAPVCQALQCQDLPVPNEARVNCSHPFGAFRYQSVCSFTCNEGLLLVGASVLQCLATGNWNSVPPECQAIPCTPLLSPQNGTMTCVQPLGSSSYKSTCQFICDEGYSLSGPERLDCTRSGRWTDSPPMCEAIKCPELFAPEQGSLDCSDTRGEFNVGSTCHFSCDNGFKLEGPNNVECTTSGRWSATPPTCKGIASLPTPGLQCPALTTPGQGTMYCRHHPGTFGFNTTCYFGCNAGFTLIGDSTLSCRPSGQWTAVTPACRAVKCSELHVNKPIAMNCSNLWGNFSYGSICSFHCLEGQLLNGSAQTACQENGHWSTTVPTCQAGPLTIQEASTSITAYKSEGESAEFSFPLNLGEESLQGELRWKAEKAPSSQSWITFSLKNQKVSVQKSTSNPKFQLSETLPLTLQIPQVSLQFAGSGNLTLTLDRGILYQEVNLVVMKVTQPDSNTLTCEVMGPTSPKMRLILKQENQEARVSRQEKVIQVQAPEAGVWQCLLSEGEEVKMDSKIQVLSKGLNSGGGSGGGTGGGDLAPQMLRELQETNAALQDVRELLRQQVKEITFLKNTVMECDACGLDRNLPPLAPLGPHPETLVKVKDAEDQLGARVGYIELDLNSGKILESFRPEERFPMMSTFKVLLCGAVLSRIDAGQEQLGRRIHYSQNDLVEYSPVTEKHLTDGMTVRELCSAAITMSDNTAANLLLTTIGGPKELTAFLHNMGDHVTRLDRWEPELNEAIPNDERDTTMPVAMATTLRKLLTGELLTLASRQQLIDWMEADKVAGPLLRSALPAGWFIADKSGAGERGSRGIIAALGPDGKPSRIVVIYTTGSQATMDERNRQIAEIGASLIKHWGPDYKDHDGDYKDHDIDYKDDDDKGPHHHHHH
[1]
  glycan array binding signal (z-score): -0.092
[2]
  glycan array binding signal (z-score): -0.268
[3]
  glycan array binding signal (z-score): -0.151
[4]
  glycan array binding signal (z-score): -0.071
[5]
  glycan array binding signal (z-score): -0.218
[6]
  glycan array binding signal (z-score): -0.174
[7]
  glycan array binding signal (z-score): -0.301
[8]
  glycan array binding signal (z-score): -0.219
[9]
  glycan array binding signal (z-score): -0.113
[10]
  glycan array binding signal (z-score): 4.08
[11]
  glycan array binding signal (z-score): -0.237
[12]
  glycan array binding signal (z-score): -0.329
[13]
  glycan array binding signal (z-score): -0.163
[14]
  glycan array binding signal (z-score): -0.191
[15]
  glycan array binding signal (z-score): -0.052
[16]
  glycan array binding signal (z-score): 0.332
[17]
  glycan array binding signal (z-score): 0.282
[18]
  glycan array binding signal (z-score): 6.36
[19]
  glycan array binding signal (z-score): 3.52
[20]
  glycan array binding signal (z-score): 0.025
[21]
  glycan array binding signal (z-score): -0.141
[22]
  glycan array binding signal (z-score): 0.071
[23]
  glycan array binding signal (z-score): 9.93
[24]
  glycan array binding signal (z-score): -0.109
[25]
  glycan array binding signal (z-score): -0.322
[26]
  glycan array binding signal (z-score): 4.38

B2: Fap1 (Streptococcus parasanguis) (protein)
chain: KATSKGTEEKQDSVRENLDKMISEAEVLNDMAARKLITLDAEQQLELMKSLVATQSQLEATKNLIGDPNATVADLQIAYTTLGNNTQALGNELIKLNPNGQIYAVLNNTEASRAATLRSTTTGTKTTFTISDFSNGGTQYYWAGGNANNLKNPISSISAVYDSATGKISWTVEYDPTTILKSPALKTLKTYTGIYIDTSSDSKLSTPTNVLIDGAATNPVTNFYGNGSKGIEYVSKGTTKGVTKHTITFDTAFSGRANDLADLEIKMLAATTLSDPHFYEDGSKGNYGRYNGQTAPYVIANDSGTAIGGYQVSGVNADSIPSDTT
[1]
  glycan array binding signal (z-score): 1.54
[27]
  glycan array binding signal (z-score): 0.203
[28]
  glycan array binding signal (z-score): 0.342
[29]
  glycan array binding signal (z-score): 0.377
[30]
  glycan array binding signal (z-score): 0.012
[31]
  glycan array binding signal (z-score): 2.23
[32]
  glycan array binding signal (z-score): 0.144
[33]
  glycan array binding signal (z-score): -0.318
[34]
  glycan array binding signal (z-score): 0.546
[35]
  glycan array binding signal (z-score): -0.22
[10]
  glycan array binding signal (z-score): 1.8
[36]
  glycan array binding signal (z-score): 1.82
[37]
  glycan array binding signal (z-score): -0.521
[38]
  glycan array binding signal (z-score): 2.08
[39]
  glycan array binding signal (z-score): 0.624
[40]
  glycan array binding signal (z-score): 0.638
